Sm TGR inh = qHTS Assay for the Inhibitors of Schistosoma Mansoni Peroxiredoxins. Schistosoma mansoni thioredoxin glutathione reductase (TGR), Q962Y6. purified TGR, DTNB reduction, TNB absorbance 405 nm. Potency, µM (series often up to 114 µM), inactives show at the top dose activity change, negative = inhibition, hits mostly inhibitors. 360,000 compounds, 3% hits. AID 485364, 2010; further: on the % scale 0 is the no-effect control and ±100 the full control effect; nearly all actives have a fitted effect of over 60% in size
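Kinetic colorimetric format: TGR-catalysed, NADPH-driven DTNB reduction monitored via TNB absorbance. Enzyme dispensed at 20 nM; compound exposure 15 min at room temperature before reaction start.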
Pf growth 96h = Primary qHTS for delayed death inhibitors of the malarial parasite plastid, 96 hour incubation | P. falciparum luciferase reporter growth, 96 h | Potency, µM (top dose mostly 28.7 µM), for inactives: top-dose activity change, negative = inhibition, most hits filed as inhibitors | 320,000 compounds, 6.9% hits; further: on the % scale 0 is the no-effect control and ±100 the full control effect
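Two parasite generations (96 h, 37 C, 5% CO2) of compound exposure in infected erythrocytes (0.05% parasitemia, 2% hematocrit). Luciferase-reporter P. falciparum; decreased luminescence indicates inhibited growth, aimed at apicoplast-acting delayed death.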
Pf growth 48h = Primary qHTS for delayed death inhibitors of the malarial parasite plastid, 48 hour incubation; Potency, µM (highest dose often 28.7 µM), inactives show at the highest dose activity change, negative = inhibition, usual class: inhibitors; 310,000 compounds, 5.9% hits; P. falciparum luciferase growth in erythrocytes, 48 h; further: on the % scale 0 is the no-effect control and ±100 the full control effect
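Luminescence readout; reporter = integrated firefly luciferase in P. falciparum. RBC culture at 2% hematocrit, 0.1% parasitemia final, 37 C/5% CO2; decreased signal taken as growth inhibition.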
AMA1-RON2 inh = qHTS for Inhibitors of AMA1-RON; Towards Development of Antimalarial Drug Lead: Primary Screen; Plasmodium falciparum AMA1 (3D7) - RON2 peptide interaction; AlphaScreen AMA1-biotinylated RON2 peptide binding; Potency, µM (top dose mostly 58.2 µM), for inactives: at the top dose activity change, negative = inhibition, actives largely listed as inhibitors; 360,000 compounds, 0.2% hits; AID 720542, 2013;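 further: 0% = vehicle wells and -100% = peptide control; nearly all actives have a fitted effect of over 45% in size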
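AMA1 (3D7) with his tag at 25 nM final met compounds first, then biotinylated RON2 peptide at 25 nM; detection used donor plus acceptor beads, 10 µg/mL apiece, read by AlphaScreen after 30 min at room temperature.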
NS1 inh = qHTS Assay for Inhibitors of Influenza NS1 Protein Function; 270,000 compounds, 0.4% hits; AID 2326, 2010; Potency, µM (doses to about 46.1 µM), without a hit: at the highest dose activity, positive = more growth; calls by dose curve; further: actives are rising curves; nearly all actives have a fitted effect of over 50% in size
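OD600 was taken as the measure of yeast growth restored by compound in an NS1-expressing S. cerevisiae strain. Cells had been washed out of glucose medium and diluted 1:100 into galactose -URA medium, pH 6.0.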
Starred values were filed as active, the others as inactive; ? = inconclusive; . = no result shown. An excerpt weighted towards active compounds, which were near 11% of everything screened. Unless noted, the call rests on the fitted dose curve; in most records, active means well fitted curve in the direction sought with a large enough effect; inconclusive means small, poorly fitted or top-dose-only effect, or another doubt; inactive means no such curve, though single readings can be large; an effect the other way counts as inactive or inconclusive. Potency means the concentration at half of the fitted maximal effect.

SMILES	Sm TGR inh	Pf growth 96h	Pf growth 48h	AMA1-RON2 inh	NS1 inh
Cc1ccc(Nc2cc(C)nn2-c2nc(C)cc(=O)[nH]2)cc1	-0.6%	-6.8%	?	51.6%	-151.4%
COc1ccc(-c2csc(NC(=O)CS(=O)(=O)c3ccccc3)n2)cc1OC	.	.	.	-4.0%	.
CN(C)c1ncnc2c1ncn2C1OC(CO)C(O)C1O (centres undefined)	0.8%	.	-18.1%	-5.9%	11.1%
CCC(=O)Nc1c2c(nn1-c1ccc(C)cc1C)CSC2	?	0.0%	-17.1%	6.8%	-2.1%
COc1ccc(Br)c2c1-c1nc(NC(=O)c3cccc(C)c3)sc1C2	-4.9%	.	.	.	.
CCN1CCCC1CNC(=O)CS(=O)(=O)Cc1nc(-c2ccccc2C)oc1C (centres undefined)	-31.0%	-16.1%	11.7µM*	-6.7%	-12.2%
O=C(O)c1cc2n(n1)C(C(F)(F)F)CC(c1ccco1)N2 (centres undefined)	?	?	-2.3%	-9.6%	-1.5%
Cc1c(-c2ccc(F)cc2)nc(N)c(C#N)c1-c1cccs1	-1.5%	-2.0%	6.1%	-9.9%	-4.7%
N#Cc1sc(NCc2ccccn2)nc1Cl	-7.3%	25.4%	.	2.3%	4.5%
COc1cccc(-n2nc(-c3ccnn3-c3ccc(F)cc3)c(=O)n(C)c2=O)c1	-7.3%	11.7µM*	.	-1.3%	0.5%
CC1(c2nc3ccccc3[nH]2)c2ccccc2C(=O)N1Cc1ccccc1 (centres undefined)	.	.	.	0.5%	.
Cc1ccc(S(=O)(=O)N2CCOCC2)cc1NC(=O)CSc1ncccn1	6.1%	3.6%	?	-7.1%	.
COc1ccc(CCN2CCCC(CN(C)Cc3cc(OC)ccc3OC)C2)cc1 (centres undefined)	7.8%	14.7µM*	?	0.0%	0.5%
Cn1c(/C=C/c2ccccc2)nc2ccccc21	9.8%	48.2%	82.3%	3.3%	-49.4%
Cc1ccc(-n2nc3c(c2NC(=O)c2ccc(Br)o2)CSC3)c(C)c1	?	-6.1%	?	-1.6%	-7.4%
CN1C(=O)C(O)(CC(=O)c2ccccc2O)c2cc(Br)ccc21 (centres undefined)	-13.4%	1.17µM*	?	-2.9%	-31.5%
CC(C)c1ccc(/C=C2\SC(=S)N(CCC(=O)N3CCCCC3CCO)C2=O)cc1 (centres undefined)	-10.0%	9.28µM*	-12.9%	-4.1%	16.1%
CCN1CCOC(CC(=O)Nc2ccc([N+](=O)[O-])cc2)C1=O (centres undefined)	20µM*	57.3%	60.3%	-14.6%	-73.5%
CCOc1ccc(OCC)c(NC(=O)c2cnn(-c3ccc(F)cc3)c2-n2cccc2)c1	-4.2%	.	.	.	.
Cc1cc(-c2ccco2)n(-c2ccccc2)n1	3.98µM*	.	.	-7.9%	?
CC(C)(C)OC(=O)NCc1ccc(CNC(=O)c2nc[nH]c2C(=O)N2CCc3ccccc3C2)cc1	3.3%	?	?	73.4%	.
c1ccc2cc(CSCc3nc4ccccc4[nH]3)ccc2c1	-0.7%	?	13.1µM*	-8.1%	-44.9%
Cc1cccn2c(=O)c3cc(C(=O)Nc4ccc(Cl)c(Cl)c4)sc3nc12	10.0%	.	.	.	.
Cc1cccc(C)c1Nc1nc2ccccc2nc1NS(=O)(=O)c1ccccc1	-10.3%	.	.	.	.
O=[N+]([O-])c1nc2ccccc2[nH]1	.	.	.	9.4%	.
SMILES	Sm TGR inh	Pf growth 96h	Pf growth 48h	AMA1-RON2 inh	NS1 inh
O=C(c1ccc2c(c1)OCO2)N1CCC2(CC1)Oc1ccc(F)cc1C(=O)C21CC(c2ccccc2)=NO1 (centres undefined)	-7.3%	?	13.1µM*	-6.2%	9.4%
O=C(CCS(=O)(=O)c1cccc2nonc12)Nc1c(F)cccc1F	11.2µM*	.	.	.	.
C=CCn1c(SCC(=O)N2c3ccccc3Sc3ccccc32)nnc1-c1ccco1	?	-27.9%	-17.7%	-13.7%	1.3%
Cc1ccc(S(=O)(=O)N2CCCCC2)cc1NC(=O)COC(=O)c1cccn1C	.	.	.	-12.6%	.
Cn1c(SCC(=O)N2CCN(Cc3ccccc3)CC2)nnc1-c1ccncc1	5.3%	2.94µM*	9.3%	-3.5%	3.5%
Cc1ccc(C(C(=O)NC2CCCCC2)N(Cc2ccco2)C(=O)Cc2c[nH]c3ccccc23)o1 (centres undefined)	0.7%	?	13.1µM*	-18.0%	11.2%
COc1cccc(OC)c1C(=O)N1CCOCC1	0.7%	14.7µM*	-8.1%	-4.9%	-2.0%
NC(=O)c1nsc(C(=O)N(c2cccc(F)c2)C(C(=O)NCC2CCCO2)c2c[nH]c3ccccc23)c1N (centres undefined)	17.8µM*	-15.5%	?	-5.2%	-6.6%
CCc1ccccc1NC(=O)CN(c1ccccc1OC)S(=O)(=O)c1ccc(C)cc1	1.3%	.	.	.	.
CCC1CCc2c([nH]c3ccccc3c2=O)O1 (centres undefined)	-4.1%	2.33µM*	?	6.2%	-21.1%
COc1ccc(/C=N\NC(=O)c2ccccc2OC)cc1COc1ccccc1C	0.4%	-6.6%	13.1µM*	35.7%	-5.1%
Cn1c(=O)c2sccc2n2c(CCC(=O)N3CCN(c4ccc(F)cc4)CC3)nnc12	-2.0%	.	.	.	.
COc1cc2c(cc1NS(=O)(=O)c1cccc(C#N)c1)n(C)c(=O)n2C	-10.5%	.	.	.	.
COc1cc(/C=C/c2ccc(O)cc2)cc(OC)c1	-0.2%	.	.	-0.9%	.
COc1ccc(NC(=O)c2cc(S(=O)(=O)N(C)C)ccc2N2CCCC2)cc1Cl	2.1%	-15.4%	0.1%	-4.7%	25.3%
CCOC(=O)C1=C(O)/C(=C\c2ccc(CNC(=O)C(=O)Nc3ccc(C)c(C)c3)o2)N=C1C	39.8µM*	-28.8%	.	.	5.0%
COc1ccccc1CN(C)C(=O)c1cc(-c2cccs2)nc2ccccc12	-4.1%	?	?	6.9%	-1.8%
CCN(c1ccccc1)S(=O)(=O)c1cccc(C(=O)NCCN2CCOCC2)c1	4.0%	?	0.0%	-4.5%	.
CCOc1ccc(Cl)cc1CNCCCSc1ncccn1	-0.6%	13.1µM*	27.1%	-1.5%	-8.6%
Cc1cc(C(=O)c2ccccc2)c(NC(=O)CN2CCOCC2)s1	-6.2%	29.6%	12.3%	5.2%	-1.8%
